VACV Venus inh: vaccinia inhibition (Venus reporter); Vaccinia virus Venus reporter expression, fluorescence; Potency, µM (highest dose often 36.5 µM), for inactives: top-dose activity change, negative = inhibition, actives largely listed as inhibitors; actives 0.46% (n = 330,000); calls by dose curve; tested in A549 cells; also: potency is read from the fitted curve at half-maximal effect; nearly all actives have a fitted effect of over 30% in size
MARV entry inh: blocks Marburg virus binding to or entry into cells | Marburg virus pseudotyped entry inhibition, cell reporter | Potency, µM (series often up to 37.8 µM), for the others: at the highest dose activity change, negative = inhibition, usual class: inhibitors | actives 1.8% (n = 300,000) | AID 540276; calls by dose curve; tested in HEK293 cells; also: potency is read from the fitted curve at half-maximal effect
Lassa entry inh: Lassa virus entry inhibition; Lassa virus pseudotype entry inhibition, cell reporter; Potency, µM (titrated, usually from 37.9 µM), for the others: top-dose activity change, negative = inhibition, actives largely listed as inhibitors; actives 1.2% (n = 300,000); AID 540256; calls by dose curve; tested in HEK293 cells; also: potency is read from the fitted curve at half-maximal effect; nearly all actives have a fitted effect of over 50% in size
Vaccinia mCherry: vaccinia inhibition (mCherry reporter); Vaccinia virus mCherry reporter infection, fluorescence; Potency, µM (top dose mostly 36.5 µM), for inactives: at the highest dose activity change, negative = inhibition, usual class: inhibitors; actives 0.63% (n = 310,000); AID 720579; calls by dose curve; tested in A549 cells; also: potency is read from the fitted curve at half-maximal effect; nearly all actives have a fitted effect of over 35% in size
HCMV inh: inhibitors of human cytomegalovirus; AID 1259415; actives 4.5% (n = 410,000); activity change, negative = inhibition, % at 57.5 µM; HFF cells, HCMV-luciferase reporter, 72 h; hits give low values; in the data active = activity change below about -60%; inconclusive = no clear call, values can overlap the other calls; inactive = above about -39%
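After 16 h attachment at 37C, HFF cells received test compound and HCMV-luciferase (1 PFU/cell); reporter luminescence read 72 h later, data normalized against buffer-only and known inhibitor Salinomycin.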
FMDV inh: antivirals against foot and mouth disease virus; FMDV antiviral cell-based qHTS; Potency, µM (series often up to 57.9 µM), for the others: at the highest dose activity change, negative = inhibition, hits mostly inhibitors; actives 1.2% (n = 410,000); AID 1159524; calls by dose curve; tested in HEK293T cells; also: read-out not given here; potency is read from the fitted curve at half-maximal effect; nearly all actives have a fitted effect of over 45% in size
Numbers without * were called inactive; i = inactive; ? = inconclusive; nt = no result shown; + = active, no number; [ ] = another dose, or the depositor's remark. An excerpt weighted towards active compounds, which were near 6.5% of everything screened. % is scaled to controls: 0 for no effect and ±100 for the full control effect.

SMILES | VACV Venus inh | MARV entry inh | Lassa entry inh | Vaccinia mCherry | HCMV inh | FMDV inh
COc1ccccc1NC(=O)C1=C(C)Nc2c(C(=O)Nc3ccc(F)cc3)cnn2C1c1ccc(Cl)cc1 (centres undefined) | -14.1% | nt | ? | i | ? | -7.2%
C[C@H]1[C@@H](NS(=O)(=O)c2ccc(C(F)(F)F)cc2)CC[C@@]23CCCN2C(=O)CCC[C@@H]13 | nt | nt | nt | nt | -25.1 | nt
COc1ccc(C(=O)NCc2ccc(C)cc2)cc1S(=O)(=O)N1CCCc2ccccc21 | -27.1% | ? | -27.5% | ? | -72.1* | 39.7%
CCOc1ccc(OCCCCn2ccnc2)cc1 | -15.5% | 16.4% | 6.6% | i | -61.1* | -8.0%
Nc1nc(-c2ccc(NC(=O)c3ccco3)cc2)cs1 | ? | 5.01µM* | ? | ? | 15.2 | -60.3%
O=S(=O)(c1ccc(Cl)cc1)N1CCN=C1SCc1cccnc1 | -26.0% | nt | nt | -16.1% | -75.2* | -2.4%
CC(Sc1ccccc1)C(=O)Nc1ccc(S(=O)(=O)N2CCOCC2)cc1 (centres undefined) | -6.5% | 7.9% | -10.6% | -15.5% | -64.0* | 5.2%
CCc1cc2c(cc3c(=O)n(CC(=O)NC(C)C)nc(CC)n32)s1 | -11.3% | 10.8%[46.1 µM] | nt | -14.1% | -12.3 | -6.5%
O=[N+]([O-])c1ccccc1S(=O)(=O)N1CCN(c2nc(-c3ccccc3)nc3ccccc23)CC1 | -13.5% | nt | nt | -11.0% | nt | nt
COc1ccc(C2C=C(c3ccc(F)cc3)Nc3nc(-c4ccc(Cl)cc4)nn32)cc1 (centres undefined) | ? | ? | ? | ? | -101.4* | ?
COc1ccc(NC(=O)C(=O)c2cc(C)n(-c3ccc(C)cc3)c2C)cc1Cl | -28.9% | 3.3%[46.1 µM] | 0.6%[46.1 µM] | -29.6% | ? | -26.2%
O=C(Nc1ccc(Oc2ccc3ccccc3c2)cc1)c1ccco1 | -17.1% | ? | -35.8% | -16.6% | -68.5* | 0.0%
Cc1ccccc1-c1nnc(SCC(=O)N2CCCc3ccccc32)o1 | -1.6% | -23.2%[46.1 µM] | 0.0%[46.1 µM] | -10.7% | -6.9 | -9.8%
NC(=S)N/N=C/c1ccccc1OCc1cccc(Cl)c1 | 2µM* | ? | -26.6% | 1.78µM* | nt | ?
Nc1ccc(C2(c3ccc(N)cc3)c3ccccc3C(=O)c3ccccc32)cc1 | -11.0% | ? | ? | -28.2% | 11.4 | -8.3%
CCN(CC)c1nc(-c2ccccn2)nc(-c2ccccc2)c1C#N | ? | 6.31µM* | ? | ? | -93.2* | ?
O=C(NCc1ccco1)/C(=C/c1ccc(C(F)(F)F)cc1)c1nc2ccccc2[nH]1 | nt | -29.2% | ? | nt | -24.9 | 21.0%
CS(=O)(=O)c1sc(C#N)c2c1C(=O)CC(c1ccccc1)C2 (centres undefined) | nt | nt | nt | nt | -104.4* | 11.2µM*
CCOC(=O)c1sc(NC(=O)c2ccc(CC)s2)nc1C | nt | ? | ? | nt | 54.2 | 50.8%
Cc1nc2cc(NC(=O)c3ccc(S(=O)(=O)N(C)c4ccccc4)cc3)ccc2o1 | -9.9% | ? | -18.2% | -4.4% | -69.3* | 22.4µM*
O=C(CCC1N=C2c3ccccc3N=C(SCC(=O)Nc3ccc(F)cc3)N2C1=O)NCc1cccs1 (centres undefined) | 42.1% | nt | 11.0%[46.1 µM] | -28.4% | -80.3* | ?
O=C(Nc1ccc(S(=O)(=O)C(F)F)cc1)c1cccc(S(=O)(=O)N2CCOCC2)c1 | -16.0% | ? | -28.4% | -6.8% | -18.3 | 17.8µM*
COc1ccc(CN2CCN(C(=O)c3ccc(S(=O)(=O)N4CCCCCC4)cc3)CC2)cc1 | -15.2% | -5.3% | ? | -3.7% | -75.4* | 20µM*
CCOC(=O)C(NCc1ccccc1)(NC(=O)c1ccccc1)C(F)(F)F (centres undefined) | -16.7% | 12.8%[46.1 µM] | -26.9% | i | -6.2 | -9.1%
Cc1ccc(NC(=O)Cn2c(C)cc(C)c(C#N)c2=O)cc1 | -6.1% | nt | 2.3%[46.1 µM] | 3.1% | -8.4 | -24.7%
SMILES | VACV Venus inh | MARV entry inh | Lassa entry inh | Vaccinia mCherry | HCMV inh | FMDV inh
CCOC(=O)N1CCC2(CC1)OC(=O)C(C)=C2C(=O)NCc1cccc(F)c1 | -3.9% | nt | 8.4%[46.1 µM] | -4.8% | 0.0 | -13.0%
O=C(NCC(c1ccco1)S(=O)(=O)c1cccs1)c1ccc(Cl)cc1 (centres undefined) | -7.9% | nt | -4.3%[46.1 µM] | -12.1% | -13.6 | -15.3%
Cc1ccccc1CN1C(=O)CS/C1=N/N=C/c1ccco1 | -13.6% | 11.2%[46.1 µM] | 10µM* | -17.1% | 9.2 | -14.6%
COc1cc2c(cc1NC(=O)Nc1ccc(F)cc1)oc1ccccc12 | -18.4% | 0.3% | 2.1% | -21.3% | -65.6* | -4.9%
CCOC(=O)c1c(S(=O)(=O)N2CCN(c3ccccc3OC)CC2)c(C)n(C)c1C | -18.8% | nt | -6.3%[46.1 µM] | i | 7.7 | -8.2%
Cc1csc(NC(=O)CS(=O)(=O)Cc2ccccc2)n1 | -16.8% | ? | 3.1%[46.1 µM] | -11.6% | -71.4* | 20.7%
CCOC(=O)/C=C/[C@@H](CCc1ccccc1)NC(=O)C(F)(F)F | nt | nt | nt | nt | -11.6 | nt
CC(=O)NCc1nnc2c3ccccc3c(-c3ccccc3)nn12 | -8.3% | 6.7%[46.1 µM] | 11.1%[46.1 µM] | i | 21.3 | 0.8%
COC(=O)C[C@H]1c2ccccc2[C@@H]2C(=C[C@@H](C)[C@H]3C(=O)N(c4ccccc4)C(=O)[C@H]32)N1C(=O)OC | nt | 10.2%[14.2 µM] | nt | nt | nt | nt
CCOC(=O)Cc1csc(NC(=O)CS(=O)(=O)Cc2ccccc2)n1 | -7.8% | -22.0% | 4.4% | -6.9% | 9.6 | -21.3%
COC(=O)c1c(N)n(-c2ccc(NC(C)=O)cc2)c2nc3ccccc3nc12 | -12.9% | -1.5% | -6.1% | nt | -66.2* | -28.9%
CCOC(=O)c1c(C)[nH]c(CCC(=O)NCc2ccc(OC)c(OC)c2)c1C | -4.9% | nt | 0.3%[46.1 µM] | -8.9% | ? | -6.6%
Cc1oc(C(C)(C)C)cc1C(=O)NC(Cc1ccccc1)C(=O)O (centres undefined) | 3.6% | ? | ? | -9.5% | -77.2* | 8.6%
Cc1ccc(-c2cn(CCN)c(=O)cn2)cc1 | nt | nt | nt | nt | 10.8 | nt
CN(C)c1nc(-c2ccccc2)nc(-c2ccc(Cl)cc2)c1C#N | 5.8% | 0.3% | 17.8% | nt | -25.3 | -17.1%
COc1ccc(NC(=O)Nc2cccc(Cl)c2Cl)c(OC)n1 | 22.7% | ? | -9.0%[46.1 µM] | 16.1% | -70.0* | 17.2%
O=C(NNc1ccccc1)c1sc2ccccc2c1Cl | -17.7% | nt | nt | -12.4% | nt | nt
CCCOc1ccc(/C=C/C(=O)Nc2ccc([N+](=O)[O-])cc2C)cc1OC | nt | ? | -23.1% | nt | -96.2* | -0.4%
CCCCCc1cc(=O)oc2c(C(CCN(CC)CC)c3ccc(N(C)C)cc3)c(OC)cc(OC)c12 (centres undefined) | ? | nt | nt | -29.1% | -75.2* | -9.5%
CC(C)CO/N=C1\C[C@@H](O)[C@@H](O)[C@@H]2[C@@H]3C(=O)N(C4CCCCC4)C(=O)[C@@H]3CC[C@@H]12 | nt | -13.9%[14.2 µM] | nt | nt | nt | nt
